# Where “and” joins values, the source holds several entries; their conditions need not be identical. Equal entries are not always repeated. Results filed as inconclusive are left out. The source holds several records for some structures; these can differ, active in one and inactive in another. Calls of active or inactive are those of the source. Unless noted, calls come from the whole dose curve; as a rule, active = well fitted cell-killing curve with a large enough effect in the repeat runs; inconclusive = weak or mixed curves; inactive = no such curve, though single readings can be large or run the other way.
# Biological target: Peroxisome proliferator-activated receptor delta (Homo sapiens) (UniProt Q03181)
# Assay: qHTS assay to identify small molecule agonists of the peroxisome proliferator-activated receptor delta (PPARd) signaling pathway (AID 743212; calls by dose curve;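 note: HEK293H cells with PPARd UAS beta-lactamase reporter GeneBLAzer system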)
# Conditions: HEK293H PPARd-UAS-bla, beta-lactamase FRET ratio, 17 h; series mostly up to 62.6 µM; activation: at the top concentration
# Procedure, shortened: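 Beta-lactamase reporter read by fluorescence (LiveBLAzer B/G FRET, 2 h, room temperature). Test agents, in DMSO, incubated at 37 C with PPARd-bla HEK293H cells.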
# % is set by controls: 0 for no effect and ±100 for the full control effect; potency is the fitted concentration of half-maximal effect.
# Chain of Peroxisome proliferator-activated receptor delta (Homo sapiens) (Q03181 whole entry, looked up): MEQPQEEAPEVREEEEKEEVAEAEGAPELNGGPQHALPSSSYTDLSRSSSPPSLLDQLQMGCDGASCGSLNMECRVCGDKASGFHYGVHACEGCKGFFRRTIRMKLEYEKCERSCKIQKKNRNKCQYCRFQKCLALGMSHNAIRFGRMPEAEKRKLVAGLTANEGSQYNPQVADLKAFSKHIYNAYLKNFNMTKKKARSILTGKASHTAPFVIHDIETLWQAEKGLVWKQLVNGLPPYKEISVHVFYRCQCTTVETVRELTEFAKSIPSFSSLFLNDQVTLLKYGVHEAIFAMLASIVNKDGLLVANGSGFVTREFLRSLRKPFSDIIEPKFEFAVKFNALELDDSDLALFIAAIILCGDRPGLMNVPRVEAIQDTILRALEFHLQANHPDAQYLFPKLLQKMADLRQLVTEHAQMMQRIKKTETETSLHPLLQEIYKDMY
SMILES,Potency,activation
CCCCCCCCOC(=O)c1ccc(O)cc1,inactive,
N#CC1(c2ccc(F)cc2)CCC(=O)CC1,,-0.197% (inactive)
Cc1cccc(N(C)C(=S)Oc2ccc3c(c2)C2CCC3C2)c1 (stereo not drawn),,1.27% (inactive)
O=c1cc(-c2ccc(O)cc2)oc2cc(O)cc(O)c12,,0.219% [at 81.1 µM] (inactive)
COC(=O)C1=C(C)NC(C)=C(C(=O)OCCc2ccc(N3CCN(C(c4ccccc4)c4ccccc4)CC3)cc2)C1c1cccc([N+](=O)[O-])c1 (stereo not drawn),,0.818% (inactive)
Cc1[nH]nc2c1N=C(c1ccccc1Cl)c1cc([N+](=O)[O-])ccc1N2,,-1.37% (inactive)
CN(C)CCCOC1(Cc2ccccc2)CCCCCC1,,-4.86% (inactive)
C/C(=C(/OCCOc1ccc(Cl)cc1)c1ccc(Cl)cc1Cl)n1ccnc1,,-11.3% (inactive)
CCC(CN)=C(c1ccccc1)c1ccccc1,,-10.1% (inactive)
CC(C)(C)C1CCC(CC2=C(O)c3ccccc3C(=O)C2=O)CC1 (stereo not drawn),,-4.56% (inactive)
Nc1nc2ccccc2n1Cc1ccc(F)cc1,,11.4% (inactive)
CCCCC(CC)COC(=O)c1ccccc1C(=O)O (stereo not drawn),49.9 µM (active),
COC(=O)c1cc(Cl)ccc1OC,,1.57% (inactive)
Clc1ccc(C(Cn2ccnc2)OCc2ccc(Sc3ccccc3)cc2)c(Cl)c1 (stereo not drawn),,-0.624% (inactive)
O=C(Oc1ccccc1)c1ccccc1C(=O)Oc1ccccc1,,-6.21% (inactive)

# System: not listed separately
# Assay: qHTS assay to identify small molecule antagonists of the peroxisome proliferator-activated receptor delta (PPARd) signaling pathway - cell viability counter screen (AID 743213); note: nearly all actives have a fitted effect of over 50% in size
# Conditions: PPARd-bla HEK293H viability, CellTiter-Glo luminescence, 17 h; series mostly up to 62 µM; viability change, negative = cytotoxic: at the top concentration
# Procedure, shortened: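 Agonist-stimulated (L165041, 300 nM final) HEK293H PPARd UAS-bla cells are exposed to compounds for 17 h at 37 C, and ATP-based luminescence (CellTiter-Glo) from the same wells reports cytotoxicity.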
SMILES,Potency,"viability change, negative = cytotoxic"
CCCCCCCCOC(=O)c1ccc(O)cc1,49 µM (active),
N#CC1(c2ccc(F)cc2)CCC(=O)CC1,,-3.7% (inactive)
O=c1cc(-c2ccc(O)cc2)oc2cc(O)cc(O)c12,inactive,
Cc1oc(-c2ccccc2)nc1CCC(=O)c1ccc(CC2SC(=O)NC2=O)cc1 (stereo not drawn),,-2.25% (inactive)
NC(=O)C1(N2CCCCC2)CCN(CCCN2c3ccccc3CCc3ccc(Cl)cc32)CC1,18.8 µM (active),
COC(=O)C1=C(C)NC(C)=C(C(=O)OCCc2ccc(N3CCN(C(c4ccccc4)c4ccccc4)CC3)cc2)C1c1cccc([N+](=O)[O-])c1 (stereo not drawn),,11.6% (inactive)
CCCCCCCC(=O)[O-].CCCCCCCC(=O)[O-].[Zn+2],,-28.9% (inactive)
CN(C)[C@@H]1C(=O)C(C(N)=O)=C(O)[C@@]2(O)C(=O)C3=C(O)c4c(O)cccc4C[C@H]3C[C@@H]12,,-2.86% (inactive)
CCCCCOc1ccccc1/C(=C\SC)n1ccnc1,,-14.7% (inactive)
Cc1ccc(O)c2ncccc12,1.19 µM (active),
O=[N+]([O-])c1cc([N+](=O)[O-])c2ccc(S(=O)(=O)O)cc2c1O,,1.2% (inactive)
CN(C)CCCOC1(Cc2ccccc2)CCCCCC1,,-17.7% (inactive)
O=c1[nH]sc2cc(Cl)ccc12,11.9 µM (active),
C/C(=C(/OCCOc1ccc(Cl)cc1)c1ccc(Cl)cc1Cl)n1ccnc1,,3.67% (inactive)
CN1CCC(Nc2ncc3ncnc(Nc4ccc(F)c(Cl)c4)c3n2)CC1,5.96 µM (active),
Cc1cccc2c1cc1ccc3cccc4ccc2c1c34,,-19.1% [at 80.4 µM] (inactive)
OCCN1CCN(CC/C=C2/c3ccccc3Sc3ccc(C(F)(F)F)cc32)CC1,23.7 µM (active),
CCc1cc(SCc2sc(-c3ccc(C(F)(F)F)cc3)nc2CN2CCN(c3ccc(OC)cc3)CC2)ccc1OCC(=O)O,5.49 µM (active),
CCC(CN)=C(c1ccccc1)c1ccccc1,13.3 µM (active),
CC(C)(C)C1CCC(CC2=C(O)c3ccccc3C(=O)C2=O)CC1 (stereo not drawn),,2.31% (inactive)
Nc1nc2ccccc2n1Cc1ccc(F)cc1,,-13.4% (inactive)
CCCCCCCCNC(C)C(O)c1ccc(SC(C)C)cc1 (stereo not drawn),8.41 µM (active),
COC(=O)c1cc(Cl)ccc1OC,,15.5% (inactive)
Clc1ccc(C(Cn2ccnc2)OCc2ccc(Sc3ccccc3)cc2)c(Cl)c1 (stereo not drawn),,-11.2% (inactive)
Nc1ccc2c3c(cccc13)-c1ccccc1-2,49.5 µM (active),
Cc1cc(=O)oc2cc(N(C)C)ccc12,,-6.48% (inactive)

# Biological target: Peroxisome proliferator-activated receptor delta (Homo sapiens) (UniProt Q03181)
# Assay: qHTS assay to identify small molecule antagonists of the peroxisome proliferator-activated receptor delta (PPARd) signaling pathway (AID 743215; active = well fitted inhibition curve with a large enough effect in the signal ratio in the repeat runs, not every such curve was filed as active; the % refers to the signal ratio)
# Conditions: HEK293H PPARd-UAS-bla, beta-lactamase FRET ratio, antagonist, 17 h; series mostly up to 62 µM; ratio activity, negative = inhibition: at the top concentration
# Procedure, shortened: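 Fluorescence from cleaved LiveBLAzer B/G FRET substrate (2 h, room temperature) reports PPARd-driven beta-lactamase in HEK293H UAS-bla cells. Cells had been treated 17 h at 37 C with compound plus 300 nM final L165041.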
SMILES,"ratio activity, negative = inhibition",Potency
N#CC1(c2ccc(F)cc2)CCC(=O)CC1,0.604% (inactive),
Cc1cccc(N(C)C(=S)Oc2ccc3c(c2)C2CCC3C2)c1 (stereo not drawn),-32% (inactive),
O=c1cc(-c2ccc(O)cc2)oc2cc(O)cc(O)c12,,inactive and 17.4 µM (active)
NC(=O)C1(N2CCCCC2)CCN(CCCN2c3ccccc3CCc3ccc(Cl)cc32)CC1,,29.8 µM (active)
CC1=C(C(=O)OC(C)C)C(c2cccc([N+](=O)[O-])c2)C(C(=O)OC2CN(C(c3ccccc3)c3ccccc3)C2)=C(N)N1 (stereo not drawn),-23.7% (inactive),
COC(=O)C1=C(C)NC(C)=C(C(=O)OCCc2ccc(N3CCN(C(c4ccccc4)c4ccccc4)CC3)cc2)C1c1cccc([N+](=O)[O-])c1 (stereo not drawn),5.46% (inactive),
Cc1[nH]nc2c1N=C(c1ccccc1Cl)c1cc([N+](=O)[O-])ccc1N2,,24.5 µM (active)
CN(C)CCCOC1(Cc2ccccc2)CCCCCC1,-3.96% (inactive),
O=C(N/N=C/c1ccccc1O)c1ccncc1,,2.11 µM (active)
COC(=O)c1cc(Cl)ccc1OC,-4.06% (inactive),
Clc1ccc(C(Cn2ccnc2)OCc2ccc(Sc3ccccc3)cc2)c(Cl)c1 (stereo not drawn),-15.9% (inactive),
O=C(Oc1ccccc1)c1ccccc1C(=O)Oc1ccccc1,-23.2% (inactive),
